Among the data in article PMC7819943, “Rice protein-binding microarrays: a tool to detect cis-acting elements near promoter regions in rice” are binding signal values, retold here.

The full ranking holds about 39,000 sequences; the median of “fluorescence intensity (a.u.)” is about 4,300, and the highest 2% start at about 39,000. The list comes from a sample in which the highest values are over-represented; it also holds similar and randomly drawn sequences.

The experiment concerns the target T1, OsSMF1 (Oryza sativa, UniProt Q6ZLB0 1-436).
T1 sequence: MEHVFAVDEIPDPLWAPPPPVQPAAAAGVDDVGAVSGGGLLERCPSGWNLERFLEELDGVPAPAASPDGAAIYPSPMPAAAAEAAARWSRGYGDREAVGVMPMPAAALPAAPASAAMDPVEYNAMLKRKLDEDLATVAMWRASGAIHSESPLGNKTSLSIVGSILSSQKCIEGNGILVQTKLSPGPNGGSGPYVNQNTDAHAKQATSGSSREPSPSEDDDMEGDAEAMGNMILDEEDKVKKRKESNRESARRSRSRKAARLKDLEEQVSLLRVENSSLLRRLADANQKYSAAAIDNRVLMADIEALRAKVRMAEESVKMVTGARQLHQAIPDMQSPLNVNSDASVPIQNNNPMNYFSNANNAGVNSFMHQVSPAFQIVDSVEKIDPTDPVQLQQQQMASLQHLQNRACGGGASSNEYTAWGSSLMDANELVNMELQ
The experiment is described as follows: protein-binding microarray (RPBM); PBS, 2% BSA, 51.3 ng/ul salmon testes DNA, 50 uM zinc acetate, 200 nM TF, 25 C, 1 h; high values mean tight binding. To be noted: protein: recombinant; tags: N-terminal polyhistidine and DsRed monomer fusion (pET32a); chain copies: 2; label: CyDye5-dUTP incorporated in the synthesized complementary strand; 3' TTTTT single-stranded linker to array surface; dsDNA, one strand shown. Put shortly:
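Ni–NTA purification followed expression in E. coli BL21-CodonPlus of transcription factors fused N-terminally to a polyhistidine tag and DsRed. At 200 nM in PBS with 2% BSA, salmon testes DNA and 50 µM zinc acetate, the protein was incubated for 1 h at 25 °C with a custom Agilent array that had been primer-extended with Cy5-dUTP and blocked with 2% BSA. After washing, the array was read on an Axon 4000B scanner. The binding signal is per-feature fluorescence intensity in arbitrary units.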
On to “TTATTTTGGAACTGGACCTATCTAATTTCTCCTAGTCAGACGGAGTCACCTAGTGCAG”, for which the binding signal was 3780 fluorescence intensity (a.u.).

For “CATTATACTGTTCATAAACATGAATATCACAACCTGTTCTCGGAGTCACCTAGTGCAG”, the binding signal is 21100 fluorescence intensity (a.u.).

With “TAGTACCTTTACTTTTCAGTTTTCACCCCATGTGGCATACCGGAGTCACCTAGTGCAG”, the binding signal was 3620 fluorescence intensity (a.u.).

“CGTACGGCACCGAGTTATCGCCGCCAGGTCAGTTGGTTTACGGAGTCACCTAGTGCAG”: the binding signal was 3690 fluorescence intensity (a.u.).

For the sequence “CGATTTACTTCAAATTTTAGAGGATCAGATCCGACGAAATCGGAGTCACCTAGTGCAG”, the binding signal is 42900 fluorescence intensity (a.u.).

For the sequence “CCTTCCCTAGGGGCGGAGCCACGTAGCTTGGGCCCCACACCGGAGTCACCTAGTGCAG”, the binding signal is 6430 fluorescence intensity (a.u.).

For the sequence “TATATACAAGTTCACCCCGAAACCTAGTCAGAGTATGACACGGAGTCACCTAGTGCAG”, the binding signal was 4240 fluorescence intensity (a.u.).

As for “GTAAACGCATGCCTTTTCGCAAATTTGTAAAACGAAACGACGGAGTCACCTAGTGCAG”, the binding signal was 31500 fluorescence intensity (a.u.).

Regarding “TAAAGTAGTTTTACACGTAAATCAGATGCTGACGTCAGCGCGGAGTCACCTAGTGCAG”, the binding signal is 48600 fluorescence intensity (a.u.).

Consider “CGCCGCCTCCGCCTCCGCCTCCGCTGCTCGCCGACCGGAGCGGAGTCACCTAGTGCAG”, for which the binding signal is 4680 fluorescence intensity (a.u.).

In the case of “CGTCGGCGGCGGCGGAGGGGAGGACGACGTGGTCGACCTCCGGAGTCACCTAGTGCAG”, the binding signal is 3590 fluorescence intensity (a.u.).

In the case of “CCTGCATGCGTGGCTGCGCTCACTGTCGTTATTTGCTTTACGGAGTCACCTAGTGCAG”, the binding signal was 5080 fluorescence intensity (a.u.).

As for “GATCCCGGGCCCGGCCCACTGGCCCAGTCAACTAATCCTCCGGAGTCACCTAGTGCAG”, the binding signal is 53100 fluorescence intensity (a.u.).

Turning to “CCGCCGTGAAGCACACCACCACCAACCCCATCGCTCCCTCCGGAGTCACCTAGTGCAG”, the binding signal is 64500 fluorescence intensity (a.u.).

For “CACCGCCCCATCGATCTCCGCCCGGCCGCCACCAATCTCGCGGAGTCACCTAGTGCAG”, the binding signal is 3310 fluorescence intensity (a.u.).

For “TTCAGGTGATGAGTCAATGGAGGAGGATGTCATGGAGATTCGGAGTCACCTAGTGCAG”, the binding signal is 4750 fluorescence intensity (a.u.).

For the sequence “TGGAGTAAACGATGAATACATGTTATAATAGTGTAGATTGCGGAGTCACCTAGTGCAG”, the binding signal was 65100 fluorescence intensity (a.u.).

“ATGGACTGTTTTGTCAACTAAGTAATGCATGACACGTGGACGGAGTCACCTAGTGCAG”: the binding signal is 14500 fluorescence intensity (a.u.).

“TCTAAGACTGAACTTTCCTGTATACATATATTTTGAAAAGCGGAGTCACCTAGTGCAG”: the binding signal was 24600 fluorescence intensity (a.u.).

Take “GTTTGCGAGGAATAGCGGGAACGATCCGCGCCACCACGAACGGAGTCACCTAGTGCAG”: the binding signal is 18000 fluorescence intensity (a.u.).

Turning to “TGTTTACGTCCAACGTTTAACCGCTCGTCTTATTTGAAATCGGAGTCACCTAGTGCAG”, the binding signal is 21000 fluorescence intensity (a.u.).

“GAGGGGCGCGGGCGCCGAGCTCCATCTGGCGAGCAGGGTACGGAGTCACCTAGTGCAG”: the binding signal is 42200 fluorescence intensity (a.u.).

Take “GCGAAAACCCTGCATAAACATAGGAAAACACCAAGTGGGTCGGAGTCACCTAGTGCAG”: the binding signal was 3560 fluorescence intensity (a.u.).

Regarding “CAAAGGAACACATCTGGGTCATCAGACAACTCAATAGAGTCGGAGTCACCTAGTGCAG”, the binding signal was 43000 fluorescence intensity (a.u.).

Take “GAGCGAGGCGAGGGTGGGGAGGCGGAGGAGGATGTCCAGGCGGAGTCACCTAGTGCAG”: the binding signal is 4580 fluorescence intensity (a.u.).

“CCTAACCGCCCAGCAGAGGCAAAGTGTGGTCGAAACCTAGCGGAGTCACCTAGTGCAG”: the binding signal is 49500 fluorescence intensity (a.u.).

Turning to “GCAAAAGCATCTTGGAGGAGATACAGTCAGCTGGCAATCCCGGAGTCACCTAGTGCAG”, the binding signal is 4160 fluorescence intensity (a.u.).

For “CACTGTTTGATGCTAAAACATATTACGTGTGCCGTTCATACGGAGTCACCTAGTGCAG”, the binding signal is 3580 fluorescence intensity (a.u.).

In the case of “TGTAACTATTCTCGCGACACGTACACACCAACACATAAACCGGAGTCACCTAGTGCAG”, the binding signal was 4520 fluorescence intensity (a.u.).

For “CCCTAGCCCTCGCCCTGGTCCGTCCGGCGTGGCGCGCGCTCGGAGTCACCTAGTGCAG”, the binding signal is 5150 fluorescence intensity (a.u.).

Turning to “CTCCTGGTACGCCTCGCTCAGCTCGTCCACCGTCGCCTCCCGGAGTCACCTAGTGCAG”, the binding signal was 3750 fluorescence intensity (a.u.).

Regarding “CAACATGCACGTACTACGTGTGCTTGCATTGCATGCATGCCGGAGTCACCTAGTGCAG”, the binding signal is 4450 fluorescence intensity (a.u.).

As for “ACATCCTATCCCGTGCATTGAATCAGCATTGTACAGCAAACGGAGTCACCTAGTGCAG”, the binding signal was 3370 fluorescence intensity (a.u.).

For the sequence “TTGCGACGGCCATCCTCCGCGCGCGTGACACCAACGCCACCGGAGTCACCTAGTGCAG”, the binding signal was 4880 fluorescence intensity (a.u.).

For “CCTGAGGAGGGAAGGGTCGATGTGGAGGAGCGGCGGCGACCGGAGTCACCTAGTGCAG”, the binding signal was 3500 fluorescence intensity (a.u.).

For the sequence “CACCTAGCATGCATAGGACGAGGCATTTAATTTTACTTATCGGAGTCACCTAGTGCAG”, the binding signal was 22000 fluorescence intensity (a.u.).

On to “CATAGTGCAGGGGAGAAGCCAGGGAAGAGGGAGGTGACGTCGGAGTCACCTAGTGCAG”, for which the binding signal was 3290 fluorescence intensity (a.u.).

For “ACAATGTTCCGGGTCTTATATTGCCAAATCAGTGACGTACCGGAGTCACCTAGTGCAG”, the binding signal is 59800 fluorescence intensity (a.u.).

In the case of “CAGTCCACATAACCTGAACCCAGCGTCAATCCGCAAGCAACGGAGTCACCTAGTGCAG”, the binding signal was 40200 fluorescence intensity (a.u.).

Take “TATAGTGGCAACGCATGCTGACGTTACGGTGTACCGCCGTCGGAGTCACCTAGTGCAG”: the binding signal is 5900 fluorescence intensity (a.u.).

Consider “CCAGCCCCGCGCCGGCCGCCGTCCGTCCGCCCGCGCGCGGCGGAGTCACCTAGTGCAG”, for which the binding signal is 3540 fluorescence intensity (a.u.).

As to “ATTAATAGCAGTGACGTCTTGCACATACTGTATGAGTCATCGGAGTCACCTAGTGCAG”, the binding signal is 11000 fluorescence intensity (a.u.).

On to “AACACCAATCACCACGTACGCCGACCAACCCCATCCACCCCGGAGTCACCTAGTGCAG”, for which the binding signal is 6870 fluorescence intensity (a.u.).
